# “And” between values parts separate entries of the source, which are not always exact repeats. Identical values can stand only once. Inconclusive results are not listed. Values without a mark were called inactive. The source made the active and inactive calls. Calls follow the shape of the dose curve; as a rule, active = well fitted inhibition curve with a large enough effect; inconclusive = small, poorly fitted or top-dose-only effect; inactive = flat fitted curve, though single readings scatter.
# Tested on: KB-3-1
# Assay: Cytotoxic Profiling of Annotated Libraries Using Quantitative High-Throughput Screening (AID 1296008); also: nearly all actives have a fitted effect of over 60% in size
# Settings: Five cell lines viability, CellTiter-Glo ATP luminescence, 48-72 h; max response: active compounds read low
# Outline: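 Cells exposed to compounds for 48 or 72 hr at 37 degrees Celsius. Viability read as ATP-coupled luminescence with CellTiter-Glo after 10 min at room temperature.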
# % is scaled to controls: 0 for no effect and ±100 for the full control effect; potency is read from the fitted curve at half-maximal effect.
SMILES,max response,Potency,outcome
CO[C@H]1[C@@H](O)[C@H](N)[C@@H](O[C@H]2O[C@H]([C@H](C)N)CC[C@H]2N)[C@H](O)[C@@H]1N(C)C(=O)CN,-19.3%,,
O=P(O)(O)C(Sc1ccc(Cl)cc1)P(=O)(O)O,2.09%,,
CCC(C)(C)OC(=O)N[C@@H](Cc1c[nH]c2ccccc12)C(=O)N[C@@H](CCSC)C(=O)N[C@@H](CC(=O)O)C(=O)N[C@@H](Cc1ccccc1)C(N)=O,0.713%,,
COCC1=C(C(=O)OC(C)OC(=O)OC(C)C)N2C(=O)[C@@H](NC(=O)/C(=N\OC)c3csc(N)n3)[C@H]2SC1 (some centres undefined),-19.8% and -4.94%,,
CCCCCCCCCCCCCCCCCC(=O)[O][Al],-8.23%,,
O=C(O)CC(O)(CC(=O)O)C(=O)O,-1.69%,,
C=C1C(=O)O[C@@H]2[C@H]3C(C)=CC(=O)C3=C(C)[C@@H](OC(=O)/C(C)=C\C)[C@H](O)[C@@H]12,5.28%,,
CO[C@H]1C[C@H](O[C@H]2[C@H](C)O[C@@H](O[C@@H]3/C(C)=C/C[C@@H]4C[C@@H](C[C@]5(C=C[C@H](C)[C@@H](C6CCCCC6)O5)O4)OC(=O)[C@@H]4C=C(C)[C@@H](O)[C@H]5OC/C(=C\C=C\[C@@H]3C)[C@]54O)C[C@@H]2OC)O[C@@H](C)[C@@H]1O,,20.6 µM (active),
CCC(C)[C@H]1O[C@]2(C=C[C@@H]1C)C[C@@H]1C[C@@H](C/C=C(\C)[C@@H](O[C@H]3C[C@H](OC)[C@@H](O[C@H]4C[C@H](OC)[C@H](NC(C)=O)[C@H](C)O4)[C@H](C)O3)[C@@H](C)/C=C/C=C3\CO[C@@H]4[C@H](O)C(C)=C[C@@H](C(=O)O1)[C@]34O)O2 (some centres undefined),,9.2 µM (active),
CC1(C)S[C@@H]2[C@H](NC(=O)[C@H](N)c3ccccc3)C(=O)N2[C@H]1C(=O)OCOC(=O)[C@@H]1N2C(=O)C[C@H]2S(=O)(=O)C1(C)C,-17%,,
Cc1ccc(-c2c(C(=O)CCl)n(CCCO)c3ncnc(N)c23)cc1,-3.1%,,
C=C1C(=O)O[C@H]2CC(=C)[C@H]3CC[C@@](C)(O)[C@@H]3CC12 (some centres undefined),-21.5%,,
CCC(=O)O,-11.1%,,
Cc1ccc(/C(=C\CN2CCCC2)c2cccc(/C=C/C(=O)O)n2)cc1,-13.8%,,
C/C=C1\NC(=O)[C@H]2CSSCC/C=C/[C@H](CC(=O)N[C@H](C(C)C)C(=O)N2)OC(=O)C(C(C)C)NC1=O (some centres undefined),,0.0092 µM (active),
O=C(O)c1cccc(/C=C2/C[C@@H]3[C@@H](/C=C/[C@@H](O)C4CCCCC4)[C@H](O)C[C@@H]3O2)c1,-0.588%,,
CC(=O)O[C@H]1CC[C@@]2(C)C(=CC[C@@H]3[C@@H]2CC[C@]2(C)C(c4cccnc4)=CC[C@@H]32)C1,0.542%,,
CC(=O)[C@@]1(O)CC[C@H]2[C@@H]3C=C(Cl)C4=CC(=O)CC[C@]4(C)[C@H]3CC[C@@]21C,-17.5%,,
CCOC(=O)Cc1cccc(-c2cc(CCCCCCc3ccc(O[C@H]4O[C@H](COC(C)=O)[C@@H](OC(C)=O)[C@H](OC(C)=O)[C@@H]4OC(C)=O)c(-c4cccc(CC(=O)OCC)c4)c3)ccc2O[C@H]2O[C@H](COC(C)=O)[C@@H](OC(C)=O)[C@H](OC(C)=O)[C@@H]2OC(C)=O)c1,-10.9%,,
FC(F)(F)c1ccccc1-c1cc(C(F)(F)F)c2nc(C3=NOC4(CCCCC4)C3)[nH]c2c1,-18.9%,,

SMILES,max response,Potency,outcome
CC#CCC(C)[C@H](O)/C=C/[C@@H]1[C@H]2c3cccc(CCCC(=O)O)c3O[C@H]2C[C@H]1O (some centres undefined),-28.3%,,
NNc1nnc(Cc2ccncc2)c2ccccc12,-26.3%,,
CCN(CC)c1ccc(C(=C2C=CC(=[N+](CC)CC)C=C2)c2ccccc2)cc1,,1.3 µM (active),
CCCCCCCCCCCCCCCC(=O)OC[C@@H](COP(=O)([O-])OCC[N+](C)(C)C)OC(=O)CCCCCCCCCCCCCCC,1.61%,,
CN1CC(O)c2cc(N=NC(N)=O)c(O)cc21 (centres undefined),-10.6%,,
CCCCCCCC/C=C\CCCCCCCC(=O)OC[C@@H](O)[C@H]1OC[C@H](O)[C@H]1O,-11.7%,,
C/C=C(/CC[C@@H](C)[C@H]1CC[C@H]2C3=CC[C@H]4[C@H](C)[C@@H](O)CC[C@]4(C)[C@H]3CC[C@]12C)C(C)C,-22.1%,,
CS(=O)(=O)NC(=O)CCC/C=C\C[C@H]1C(=O)C[C@@H](O)[C@@H]1/C=C/[C@H](O)COc1ccccc1,-12.3%,,
CC(C)C[C@@H](N)C(=O)N[C@H]1C(=O)N[C@@H](CC(N)=O)C(=O)N[C@H]2C(=O)N[C@H]3C(=O)N[C@H](C(=O)N[C@H](C(=O)O)c4cc(O)cc(O)c4-c4cc3ccc4O)[C@H](O)c3ccc(c(Cl)c3)Oc3cc2cc(c3O[C@@H]2O[C@H](CO)[C@@H](O)[C@H](O)[C@H]2O[C@H]2C[C@](C)(N)[C@H](O)[C@H](C)O2)Oc2ccc(cc2Cl)[C@H]1O,,,inactive
CC(=O)O[C@H]1C[C@@H]2CC[C@@H]3[C@H](CC[C@@]4(C)[C@H]3C[C@H](N3CC[N+](C)(C)CC3)[C@@H]4OC(C)=O)[C@@]2(C)C[C@@H]1N1CC[N+](C)(C)CC1,-0.194%,,
O=S(=O)(O)Oc1ccc(C(c2ccc(OS(=O)(=O)O)cc2)c2ccccn2)cc1,-0.878%,,
CC1(C)C2CC[C@]3(C)[C@H](C(=O)C=C4[C@@H]5C[C@@](C)(C(=O)O)CC[C@]5(C)CC[C@]43C)[C@@]2(C)CC[C@@H]1O[C@H]1O[C@H](C(=O)O)[C@@H](O)[C@H](O)[C@H]1O[C@@H]1O[C@H](C(=O)O)[C@@H](O)[C@H](O)[C@H]1O (some centres undefined),-22.6%,,
CCCC(CCC)C(N)=O,-11%,,
CC(=O)O[C@H]1CC[C@@]2(C)C(=CC[C@H]3[C@@H]4CC[C@H](C(C)=O)[C@@]4(C)CC[C@@H]32)C1,2.35%,,
COc1ccc(CCNCC(O)COc2cccc(C)c2)cc1OC (centres undefined),-6.7%,,
C=C[C@]1(C)C[C@@H](OC(=O)CO)[C@]2(C)[C@H](C)CC[C@]3(CCC(=O)[C@H]32)[C@@H](C)[C@@H]1O,-28.5%,,
Nc1c(CC(=O)O)cccc1C(=O)c1ccccc1,-7.36% and -8.46%,,
C[C@]12CC[C@@H]3c4ccc(OS(=O)(=O)O)cc4CC[C@H]3[C@@H]1CCC2=O,3.98%,,
CC(CCC1(O)OC2CC3C4CC=C5CC(O[C@@H]6O[C@H](CO)[C@@H](O[C@@H]7O[C@@H](C)[C@H](O)[C@@H](O)[C@H]7O)[C@H](O)[C@H]6O[C@@H]6O[C@@H](C)[C@H](O)[C@@H](O)[C@H]6O)CCC5(C)C4CCC3(C)C2C1C)CO[C@@H]1O[C@H](CO)[C@@H](O)[C@H](O)[C@H]1O (some centres undefined),6.64%,,

# — PubChem BioAssay (NCATS)
